Activity calls are given as the source filed them. Unless noted, the rule behind the calls is not given here.

This is an account of results in PubChem BioAssay.

The test system of assay [1] is Wnt5a (protein binding on small-molecule microarray). Nature of the assay: Wnt5a binders on small-molecule microarray, primary screen, biophysical, 635/667 nm fluorescence (AID 1142).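 Note: fluorescence read at 667 nm with signal to noise per printed feature.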 The settings on record: 635 nm fluorescence, higher = more signal.
Assay [2] can be described thus: cell viability in Huh7 cells, primary screen, cytotoxicity control for HCV replication inhibitor project, CellTiter-Glo luminescence, basal, 48 h (AID 1143).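 Note: Huh7 hepatoma cells carrying a hepatitis C replication reporter with no stimulus; test concentration not given here.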 The note with it: Huh7 HCV replicon, higher = more signal, called active from +8 up or from −8 down. On the technique in general: Cellular ATP, detected with luciferase, serves as a proxy for viable cell number.

The nature of assay [3]: P. aeruginosa biofilm formation inhibitors, primary screen, PAO1 strain, BacTiter-Glo luminescence, LB-PBS (AID 1144). The settings on record: 12 h, higher = more signal.
Assay [4] is described as follows: CREB reporter modulators without forskolin, primary screen, cell-based, PC12, CRE-LacZ reporter, unstimulated (AID 1145). The note with it: no forskolin, luminescence, 4.5 h, higher = more signal, called active from +8 up or from −8 down.
Assay [5] can be described thus: CREB reporter modulators under forskolin, primary screen, cell-based, PC12, CRE-LacZ reporter, forskolin-stimulated (AID 1146).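 Note: PC12 cells with 6xCRE LacZ reporter stimulated by forskolin 10 µM; beta-galactosidase reporter signal reflecting CREB driven transcription.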 The settings on record: luminescence, 4.5 h, higher = more signal, called active from +8 up or from −8 down.
The target in assay [6] is Streptavidin (Streptomyces avidinii) (UniProt P22629). Nature of the assay: streptavidin binders on small-molecule microarray, primary screen, artefact control for SMM compound annotation, biophysical, 635/667 nm fluorescence (AID 1147).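 Note: signal reflects streptavidin binding to arrayed compounds as a control protein.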 The note with it: streptavidin binding, higher = more signal.
The nature of assay [7]: small-molecule binders of probe aInhba, primary screen, biochemical, small-molecule microarray, 635/667 nm fluorescence (AID 1148).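 Note: score merges 667nm spot fluorescence with signal-to-noise for antibody binding to printed compounds.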 The settings on record: higher = more signal.
Assay [8] has as its target Torsin-1A (Homo sapiens) (UniProt O14656). Nature of the assay: torsin A binders from cell lysate, primary screen, small-molecule microarray, wild-type, 635/667 nm (AID 1149). The note with it: COS7 hTOR1A-WT lysate, 635 nm fluorescence, higher = more signal.
Assay [9] has the same target. Description: small-molecule binders of mutant TOR1A in lysate, primary screen, cell lysate, small-molecule microarray, COS7 lysate, 635/667 nm fluorescence (AID 1150).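 Note: score pools 667 nm emission and signal to noise measuring lysate protein binding.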 The note with it: COS7 hTOR1A mutant lysate, 635 nm fluorescence, higher = more signal.
Assay [10] has as its system Sonic hedgehog protein (Shh). Description: small-molecule binders of Shh protein, primary screen, biochemical, small-molecule microarray, 635/667 nm fluorescence (AID 1151).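 Note: Shh protein binding to compounds spotted on small-molecule microarray slides; score combines spot fluorescence intensity with signal-to-noise across triplicate slides.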 The note with it: small-molecule microarray binding, 635 nm fluorescence; higher = more signal.
Assay [11] in a line: E. coli DRC41 culture turbidity changes, primary screen, E. coli filamentation inducer project, strain DRC41, OD650, 48 h (AID 1152).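 Note: E. coli MC1000 strain DRC41 lacking acrAB efflux pump and sulA.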 The settings on record: E. coli DRC41 (acrAB sulA), higher = more signal, called active from +8 up or from −8 down.
Assay [12] is described as follows: small-molecule binders of probe aLefty1, primary screen, biochemical, small-molecule microarray, 635/667 nm fluorescence (AID 1153).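 Note: score merges spot fluorescence with signal-to-noise ratio from the scanned slide images.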 The settings on record: higher = more signal.
Assay [13] can be described thus: PSAC antagonists in infected red cells, primary screen, cell-based, P. falciparum Indochina, OD700, 1 h (AID 1154). The settings on record: P. falciparum Indochina infected RBC osmotic lysis, higher = more signal, called active from +8 up or from −8 down.
The nature of assay [14]: PSAC antagonists in infected red cells, primary screen, cell-based, P. falciparum Indochina, OD700, 2 h (AID 1155).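 Note: lysis reports solute entry through the parasite surface anion channel PSAC; channel blockers reduce lysis of infected cells.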 The note with it: P. falciparum Indochina infected erythrocytes, osmotic lysis OD700; higher = more signal, called active from +8 up or from −8 down.
The nature of assay [15]: osmotic lysis modulators in infected erythrocytes, primary screen, PSAC antagonist project, cell-based, P. falciparum Indochina, OD700, 3 h (AID 1156). The settings on record: higher = more signal, called active from +8 up or from −8 down.
A short description of assay [16]: PSAC antagonists in infected red cells, primary screen, cell-based, P. falciparum Indochina, OD700, 18 h (AID 1157). The note with it: P. falciparum Indochina infected erythrocytes, osmotic lysis OD700, 18 h; higher = more signal, called active from +8 up or from −8 down.
A short description of assay [17]: modulators of S6 phosphorylation in cells, primary screen, cell-based, A549, cytoblot, luminescence, serum-stimulated (AID 1158).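 Note: serum-stimulated A549 lung adenocarcinoma cells; signal is phosphorylated S6 detected by cytoblot immunostaining with HRP secondary.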 The note with it: A549 phospho-S6 cytoblot, 5 h, higher = more signal.
Assay [18] has as its target NADPH oxidase 2 (Homo sapiens) (UniProt P04839). Nature of the assay: NOX2-dependent H2O2 signal modulators, primary screen, NOX inhibitor project, cell-based, HEK293-NOX2, PMA-stimulated, Amplex Red fluorescence (AID 1159). Note: test concentration not given here. The settings on record: 45 min, higher = more signal, called active from +8 up or from −8 down.
The target in assay [19] is NADPH oxidase 4 (Homo sapiens) (UniProt Q9NPH5). Nature of the assay: NOX4-dependent H2O2 signal modulators, primary screen, NOX inhibitor project, cell-based, HEK293-NOX4, tetracycline-induced, Amplex Red fluorescence (AID 1160). The note with it: 45 min, higher = more signal, called active from +8 up or from −8 down.
Assay [20] concerns the target NADPH oxidase 5 (Homo sapiens) (UniProt Q96PH1). Nature of the assay: NOX5-dependent H2O2 signal modulators, primary screen, NOX inhibitor project, cell-based, HEK293-NOX5, Amplex Red fluorescence (AID 1161). The settings on record: HEK293-NOX5, ionomycin, 45 min, higher = more signal.

Sequence of NADPH oxidase 4 (Homo sapiens) (Q9NPH5 whole entry, looked up): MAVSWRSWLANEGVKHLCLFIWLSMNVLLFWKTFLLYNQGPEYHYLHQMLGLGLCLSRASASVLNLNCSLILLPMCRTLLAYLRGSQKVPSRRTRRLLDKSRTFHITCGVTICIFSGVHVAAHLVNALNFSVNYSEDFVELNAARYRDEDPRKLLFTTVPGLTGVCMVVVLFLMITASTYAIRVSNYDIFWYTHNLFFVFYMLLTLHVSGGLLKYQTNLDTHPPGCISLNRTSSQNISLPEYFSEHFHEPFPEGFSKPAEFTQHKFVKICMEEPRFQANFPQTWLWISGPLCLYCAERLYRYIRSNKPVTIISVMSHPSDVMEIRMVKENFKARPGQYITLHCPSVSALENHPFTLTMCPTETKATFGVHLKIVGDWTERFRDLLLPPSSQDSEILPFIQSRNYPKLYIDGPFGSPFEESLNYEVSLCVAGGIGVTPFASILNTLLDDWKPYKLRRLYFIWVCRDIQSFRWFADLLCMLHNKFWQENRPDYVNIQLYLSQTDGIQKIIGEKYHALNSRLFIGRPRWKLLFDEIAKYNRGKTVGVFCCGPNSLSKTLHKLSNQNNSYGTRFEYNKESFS
Sequence of NADPH oxidase 5 (Homo sapiens) (Q96PH1 whole entry, looked up): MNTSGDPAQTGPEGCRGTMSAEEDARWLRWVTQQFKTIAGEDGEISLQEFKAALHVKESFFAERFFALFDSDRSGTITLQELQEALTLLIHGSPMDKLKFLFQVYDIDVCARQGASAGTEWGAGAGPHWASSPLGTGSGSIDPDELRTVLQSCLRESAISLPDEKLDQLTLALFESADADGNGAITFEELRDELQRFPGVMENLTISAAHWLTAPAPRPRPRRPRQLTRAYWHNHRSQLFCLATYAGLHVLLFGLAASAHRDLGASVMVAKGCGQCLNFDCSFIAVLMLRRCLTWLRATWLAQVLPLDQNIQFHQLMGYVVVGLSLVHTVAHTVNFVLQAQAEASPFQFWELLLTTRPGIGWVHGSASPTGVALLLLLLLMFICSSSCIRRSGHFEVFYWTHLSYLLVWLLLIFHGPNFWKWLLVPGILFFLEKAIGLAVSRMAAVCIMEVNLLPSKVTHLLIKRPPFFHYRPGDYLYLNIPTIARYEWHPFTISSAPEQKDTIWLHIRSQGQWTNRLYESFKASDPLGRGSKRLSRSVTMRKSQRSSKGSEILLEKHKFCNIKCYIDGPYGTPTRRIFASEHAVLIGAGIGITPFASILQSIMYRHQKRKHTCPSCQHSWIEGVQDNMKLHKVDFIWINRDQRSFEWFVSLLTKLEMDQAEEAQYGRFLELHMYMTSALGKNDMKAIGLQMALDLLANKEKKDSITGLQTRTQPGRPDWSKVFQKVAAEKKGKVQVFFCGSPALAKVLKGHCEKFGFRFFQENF
Sequence of Streptavidin (Streptomyces avidinii) (P22629 whole entry, looked up): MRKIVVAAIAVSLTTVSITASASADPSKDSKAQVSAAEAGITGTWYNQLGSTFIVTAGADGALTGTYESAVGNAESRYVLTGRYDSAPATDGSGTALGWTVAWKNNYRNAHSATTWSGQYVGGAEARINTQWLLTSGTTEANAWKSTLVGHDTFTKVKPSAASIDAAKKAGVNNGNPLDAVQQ
Sequence of NADPH oxidase 2 (Homo sapiens) (P04839 whole entry, looked up): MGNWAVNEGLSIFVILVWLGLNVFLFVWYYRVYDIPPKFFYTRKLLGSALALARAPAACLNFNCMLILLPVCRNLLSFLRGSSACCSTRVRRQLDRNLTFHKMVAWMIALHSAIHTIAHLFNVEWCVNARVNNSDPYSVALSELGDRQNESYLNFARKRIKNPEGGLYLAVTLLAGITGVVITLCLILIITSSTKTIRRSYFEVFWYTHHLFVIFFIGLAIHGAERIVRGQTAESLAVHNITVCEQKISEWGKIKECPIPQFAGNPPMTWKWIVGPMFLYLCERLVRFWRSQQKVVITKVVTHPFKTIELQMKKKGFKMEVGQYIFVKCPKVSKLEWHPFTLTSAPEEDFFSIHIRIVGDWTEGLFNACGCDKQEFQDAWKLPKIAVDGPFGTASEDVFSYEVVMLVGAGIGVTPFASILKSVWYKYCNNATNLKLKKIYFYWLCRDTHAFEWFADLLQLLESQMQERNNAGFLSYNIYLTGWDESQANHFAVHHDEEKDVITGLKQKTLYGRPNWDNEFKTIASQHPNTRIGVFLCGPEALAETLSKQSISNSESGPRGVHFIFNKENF
Sequence of Torsin-1A (Homo sapiens) (O14656 whole entry, looked up): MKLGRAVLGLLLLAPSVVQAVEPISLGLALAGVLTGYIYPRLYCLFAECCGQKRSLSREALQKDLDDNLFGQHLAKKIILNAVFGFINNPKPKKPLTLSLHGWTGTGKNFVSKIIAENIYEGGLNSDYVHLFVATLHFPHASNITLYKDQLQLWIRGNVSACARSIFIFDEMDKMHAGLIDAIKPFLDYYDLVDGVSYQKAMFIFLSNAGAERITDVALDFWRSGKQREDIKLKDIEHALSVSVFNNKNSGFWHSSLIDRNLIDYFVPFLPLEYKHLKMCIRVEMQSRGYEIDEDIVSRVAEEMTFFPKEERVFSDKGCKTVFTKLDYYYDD

For `COc1ccc(C#Cc2ccc3c(c2)[C@]2(C(=O)N3)[C@H](C(=O)O)[C@H]3C(=O)O[C@H](c4ccccc4)[C@H](c4ccccc4)N3[C@@H]2c2ccc(O)cc2)cc1`, the composite z-score in [1] was 0.0637; in assay [6], -0.31; in [7], -0.0313; in assay [8], 0.269; in assay [9] it was 0.578; in [10], -0.454. This compound displayed a composite z-score in assay [12] of 0.174. Further, the z-score in assay [2] is -4.48 (inactive); in [3], -0.563 (inactive); in [4] it was 0.0653 (inactive); in assay [5], -0.332 (inactive); in assay [11], 0.384 (inactive); in [13], -2.35 (inactive). Also, the z-score in [14] is -2.47 (inactive); in assay [15], -8.72 (active); in assay [16] it was -2.8 (inactive); in assay [17], 2.29; in [18], 0.479 (inactive); in assay [19], -3.77 (inactive). Besides, the z-score in assay [20] was -1.13.

Regarding `COC(=O)c1c(CC[C@@H](CO)NC(=O)N[C@@H](C)Cn2cc(-c3ccccn3)nn2)oc(C(C)=O)c1C(=O)OC`, the composite z-score in assay [1] is 0.182; in assay [6] it was -0.893; in [7], 0.154; in [8], 0.372; in assay [9], 0.591; in [10], 1.74. The composite z-score in assay [12] is -0.106. Also, the z-score is -2.77 (inactive) in [2]; -0.243 (inactive) in [3]; 1.21 (inactive) in assay [4]; 0.363 (inactive) in assay [5]; -0.476 (inactive) in assay [11]; 1.71 (inactive) in [13]. The z-score in assay [14] was -1.15 (inactive); in assay [15], 0.613 (inactive); in assay [16], -1.08 (inactive); in assay [17], 0.42; in assay [18] it was -3.95 (inactive); in assay [19], -2.23 (inactive). The z-score in [20] was -3.06.

With `COc1ccc(CCNC(=O)[C@@]2(Sc3ccc(C)cc3)CC(=O)N(Cc3ccccc3C(F)(F)F)[C@@H]2c2ccc(CO)cc2I)cc1`, the composite z-score in [1] is -0.0049; in assay [6] it was -0.975; in assay [7] it was 0.0714; in assay [8] it was -1.13; in [9], -0.702; in assay [10] it was -0.649. In [12], this compound had a composite z-score of 0.0701. The z-score in [2] is -1.53 (inactive); in [3], 1.02 (inactive); in assay [4] it was 0.362 (inactive); in [5], 2.7 (inactive); in [11] it was 0.729 (inactive); in assay [13], 7.89 (inactive). Further, the z-score in assay [14] is 1.43 (inactive); in assay [15] it was 0.932 (inactive); in assay [16] it was 0.844 (inactive); in assay [17] it was -0.513; in assay [18] it was 0.933 (inactive); in [19], -2.09 (inactive). Also, the z-score in assay [20] was determined as 0.713.

For the compound `COCCOC(=O)N1C(=O)[C@@]2(c3cc(C#CCNC(N)=O)ccc31)[C@H](C(N)=O)[C@H]1C(=O)O[C@H](c3ccccc3)[C@H](c3ccccc3)N1[C@@H]2c1ccccc1OCCO`, the composite z-score was 0.273 in assay [1]; 0.0571 in assay [6]; 0.183 in assay [7]; 0.112 in assay [8]; 0.25 in assay [9]; 0.878 in [10]. In assay [12], this compound showed a composite z-score of 0.0299. The z-score is 0.406 (inactive) in [2]; -0.0139 (inactive) in assay [3]; -0.465 (inactive) in [4]; 0.0355 (inactive) in assay [5]; -0.77 (inactive) in [11]; 6.57 (inactive) in assay [13]. Moreover, the z-score was 0.793 (inactive) in assay [14]; 1.18 (inactive) in assay [15]; 0.269 (inactive) in assay [16]; -0.309 in assay [17]; 1.9 (inactive) in assay [18]; 1.37 (inactive) in assay [19]. Besides, the z-score in [20] worked out at 0.198.

In the case of `CO[C@H]1O[C@H](CO)[C@@H](OC(=O)CCc2ccccc2)[C@@H]2OC(=O)[C@@H](Cc3ccccc3)C/C=C/C[C@H](Cc3ccccc3)C(=O)O[C@@H]12`, the composite z-score in assay [1] was 0.411; in assay [6], 0.29; in [7] it was -0.315; in assay [8], -0.293; in [9] it was 0.169; in assay [10], 0.476. In addition, in assay [12], the composite z-score is -0.0054. The z-score is -2.33 (inactive) in [2]; -0.605 (inactive) in [3]; -0.655 (inactive) in [4]; -0.43 (inactive) in assay [5]; 0.453 (inactive) in assay [11]; 4.5 (inactive) in assay [13]. Also, the z-score in assay [14] is 0.829 (inactive); in assay [15], 1.23 (inactive); in assay [16], 0.546 (inactive); in [17], 0.658; in [18] it was -4.56 (inactive); in assay [19], -0.97 (inactive). The z-score in [20] is -2.
